Compounds with a hit are over-represented: about 19% of the library has one in this group of screens.
HT1080 IDH1KD tx – kills HT-1080 cells with IDH1 knockdown | HT-1080 IDH1 knockdown viability, ATP luminescence, 48 h | Potency, µM (titrated, usually from 46.1 µM), for inactives: at the highest dose activity, negative = toxicity, usual class: cytotoxic | 360,000 tested, 2% active;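 also: potency is read from the fitted curve at half-maximal effect; 0% = DMSO wells and -100% = cell-free medium wells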
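After a 2 h attachment period, IDH1KD HT-1080 cells took pin-transferred compound for 48 h at 37 °C; ATP-based luminescence after 10 min room-temperature reagent incubation reported viability.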
TDP1 cell CPT – DT40-hTDP1 cell growth loss with CPT. chicken DT40 Tdp1-/-;hTDP1 cells + 20 nM CPT, ATP luminescence, 48 h. 420,000 tested, 12% active. AID 686979. Potency, µM (titrated, usually from 46.2 µM), without a hit: at the highest dose activity change, negative = growth inhibition, most hits filed as inhibitors; also: potency is read from the fitted curve at half-maximal effect; nearly all actives have a fitted effect of over 55% in size
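Chicken DT40 Tdp1-/- cells complemented with human TDP1, 400 cells/well, exposed to compounds plus 20 nM camptothecin for at least 48 h at 37 C; viability read as ATP content by CellTiter-Glo luminescence.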
TDP1 cell noCPT – qHTS for Inhibitors of human tyrosyl-DNA phosphodiesterase 1 (TDP1): qHTS in cells in absence of CPT; DT40 Tdp1-/- hTDP1 cells, no CPT, ATP luminescence, 48 h; Potency, µM (top dose mostly 46.2 µM), inactives show top-dose activity change, negative = growth inhibition, hits mostly inhibitors; 420,000 tested, 15% active; also: potency is read from the fitted curve at half-maximal effect; nearly all actives have a fitted effect of over 55% in size
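DT40 Tdp1-/-;hTDP1 cells, no CPT (DMSO vehicle only), 400 cells/well; compounds pin-transferred; ≥48 hr, 37 °C; CellTiter-Glo 30 min RT dark, luminescence read.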
IL-1B inflam inh – inhibitors of inflammasome signaling (IL-1 beta secretion) | 360,000 tested, 4.7% active | activity change, % at 57.5 µM | THP-1 LPS/ATP IL-1B secretion, AlphaLISA, 16 h; active compounds read low | AID 743279; in the data active = activity change below about -50%; inconclusive = mostly about -30% to -49%
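Secreted IL-1B measured by AlphaLISA bead assay after 16 h compound exposure of THP-1 cells; compounds (final up to 57.5 uM) added 1 h before LPS (250 ng/mL) and ATP (1.25 mM) stimulation; lower signal means less secretion.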
HT1080-NT tox – kills 2HG-producing HT-1080-NT fibrosarcoma cells | HT-1080-NT fibrosarcoma viability, CellTiter-Glo ATP luminescence, 48 h | Potency, µM (doses to about 46.1 µM), for inactives: at the highest dose activity, negative = less viability, most hits filed as cytotoxic | 360,000 tested, 1.6% active | AID 686970;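 also: NT is the 2HG producing partner of a matched IDH1 knockdown line; potency is read from the fitted curve at half-maximal effect; 0% = DMSO-treated cells and -100% = media-only wells without cells; nearly all actives have a fitted effect of over 55% in size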
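HT-1080-NT fibrosarcoma cells (2HG-overproducing), 750 cells/well in RPMI with 5% FBS, dosed after 2 h and incubated 48 h at 37C. CellTiter-Glo luminescence normalized to DMSO and no-cell wells; concentration-response curves fitted and classed.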
* hit, by the source's call; u = inconclusive; x = no result given; ! = a repeat was not active; [ ] = dose if it differs, or a comment. Unless noted, calls follow the shape of the dose curve; as a rule, active = well fitted curve in the direction sought with a large enough effect; inconclusive = small, poorly fitted or top-dose-only effect, or another doubt; inactive = no such curve, though single readings can be large; an effect the other way counts as inactive or inconclusive. Unless noted, % is scaled to controls: 0 for no effect and ±100 for the full control effect.

SMILES | HT1080 IDH1KD tx | TDP1 cell CPT | TDP1 cell noCPT | IL-1B inflam inh | HT1080-NT tox
CCN(CC)CCOC(=O)c1ccc(N/C=C(/C#N)c2nc(-c3cc4ccccc4oc3=O)cs2)cc1 | -3.8% | 1.16µM* | 2.31µM* | 127.6 | -25.0%
CCOc1ccc(C(=O)N(Cc2ccc(C(C)C)cc2)Cc2ccco2)cc1 | x | u | 20.6µM* | x | x
CC(C)C[C@@H](CN1CCCC1CN1C(=S)NC[C@@H]1Cc1ccccc1)N1C[C@H](Cc2ccccc2)N(CC2CCCCC2)C1=S (stereo partly drawn) | -2.2% | u | u | 0.0 | -10.9%
CCOC(=O)c1ccc(S(=O)(=O)N2CCN(C(=O)c3nn(C)c(=O)c4ccccc34)CC2)cc1 | 2.8% | -25.4% | u | 6.0 | 4.7%
COc1ccc(C2c3[nH]c4ccccc4c3CCN2C(=O)c2cc3ncccn3n2)c(F)c1 (stereo not drawn) | u | -0.3% | 20.6µM* | -12.9 | -27.3%
CCOc1ccc2c(c1)c(=O)c(S(=O)(=O)c1ccc(CC)cc1)cn2C | 9.2% | -15.5% | -2.6% | -1.7 | -2.4%
O=c1ccc(C(F)(F)F)cn1Cc1cc(=O)n2ccsc2n1 | u | 6.3% | 0.1% | 1.6 | 0.2%
COc1ccc(-n2nc(C(=O)Nc3ccc(Cl)cn3)c3c4ccccc4n(C)c3c2=O)cc1Cl | x | 9.7% | -1.4% | x | x
CCOc1cc(CNC(=O)c2ccc3nc(C(C)C)oc3c2)cc(OCC)c1OCC | x | 23.1µM* | 18.4µM* | x | x
COc1ccc(Cl)cc1NC(=O)CCc1c(C)nc2c(c1C)c(=O)n(C)c(=O)n2C | x | 2.0% | -13.0% | x | x
O=C(c1[nH]c(C(F)(F)F)nc1-c1ccccc1)N1CCN(c2cccc(C(F)(F)F)n2)CC1 | 1.84µM* | 4.61µM* | 4.61µM* | 98.3 | 1.3µM*
O=C(CN1c2ccccc2Sc2ccccc21)NNC(=O)Nc1ccc(Cl)cc1 | 20.6µM* | u | u | -80.1* | 23.1µM*
COc1ccccc1NC(=O)CSc1nc2sc(C)c(C)c2c(=O)n1C | -2.2% | 20.6µM* | 13µM* | 48.3 | 10.4%
Cc1oc(-c2cc(F)ccc2F)nc1CN(C)Cc1ccc2nccnc2c1 | 3.4% | u | 16.4µM* | 21.5 | 1.5%
O=C(O)Cc1cccc(-c2cc(CCCCCCc3ccc(O[C@H]4O[C@H](CO)[C@@H](O)[C@H](O)[C@@H]4O)c(-c4cccc(CC(=O)O)c4)c3)ccc2O[C@H]2O[C@H](CO)[C@@H](O)[C@H](O)[C@@H]2O)c1 | x | 1.8% | 8.7% | x | x
CC(C)CNC(=O)c1cccc(NC(=O)C(C)Oc2ccccc2)c1 (stereo not drawn) | 24.8% | -24.7% | u | -28.7 | 4.0%
CCOC(=O)c1ccccc1NC(=O)Nc1cc2c(cc1N1CCCCC1)n(C)c(=O)n2C | x | 6.4% | 0.3% | x | x
O=C(NCCc1ccccc1)c1ccc2c(c1)N(Cc1ccccc1)C(=O)c1ccccc1S2=O (stereo not drawn) | x | 29.1µM* | u | x | x
Cc1ccc(CNC(=O)c2nnc(Cc3cccc(F)c3)o2)cc1 | x | -20.4% | -21.8% | x | x
COc1cc(Br)c(/C=C/c2ccc3cccc(O)c3n2)cc1OC | -17.5% | 11.6µM* | 13µM* | -6.3 | -29.8%
Cc1ccc2c(c1)c1c(n2CC(O)CNC(CO)(CO)CO)CCCC1 (stereo not drawn) | -21.7% | u | -27.1% | -25.9 | -6.8%
Cc1ccc2c(=O)n3c(nc2c1)C(C)NC(=O)c1cccnc1-3 (stereo not drawn) | -3.1% | -18.7% | -3.9% | 31.2 | 1.5%
CCc1ccccc1NC(=O)C1CCN(S(=O)(=O)c2ccccc2)CC1 | x | -16.8% | -18.0% | x | x
NNC(=O)c1[nH]c2ccc(Br)cc2c1-c1ccccc1 | 14.6µM* | u | 23.1µM* | 14.3 | 9.2µM*
COc1ccc(CNC(=O)C2CCCN2CCc2ccccc2)cc1OC (stereo not drawn) | -9.4% | u | u | u | 1.0%
SMILES | HT1080 IDH1KD tx | TDP1 cell CPT | TDP1 cell noCPT | IL-1B inflam inh | HT1080-NT tox
Cc1nn(C)c(C)c1CCNC(=O)Nc1cccc(Cl)c1C | x | 1.4% | -26.2% | x | x
COc1ccc(C(C(=O)NC(C)(C)C)N(CCO)C(=O)CCC(=O)Nc2cc(C)on2)cc1 (stereo not drawn) | 1.0% | 18.5% | -1.1% | 27.8 | -2.5%
Oc1ccc(N2CCN(c3ccnc4cc(Cl)ccc34)CC2)cc1 | -21.9% | u | 23.1µM* | -11.5 | -23.7%
CCc1nc(SCC(=O)c2ccc3c(c2)OCCO3)c2ccccc2n1 | u | u | u | -63.0* | u
CCOc1ccc(C(=O)CN2CCN(S(=O)(=O)c3ccc(OC)cc3)CC2)cc1 | -10.5% | 18.4µM* | u | 13.7 | -7.9%
O=C(/C(=C/O)N=Nc1cccc(C(F)(F)F)c1)c1ccccc1 | -22.8% | u | u | -95.0* | u
CN(C(=O)COC(=O)/C=C/c1ccc(Cl)c(Cl)c1)c1c(N)n(Cc2ccccc2)c(=O)[nH]c1=O | 0.0% | 9.2µM* | 16.4µM* | -11.7 | 0.7%
COc1ccc(S(=O)(=O)N2CCOCC2)cc1NC(=O)COc1ccc(C)cc1 | -2.7% | u | u | -50.8* | 0.0%
COc1cccc(CN2CCN(C(=O)c3cccc4ccccc34)CC2)c1OC | -0.7% | -25.9% | u | -76.6* | -4.6%
Cc1cc2nn(-c3ccc(F)cc3)nc2cc1NC(=O)c1cccc2c(Cl)cccc12 | x | 2.91µM* | u | x | x
COc1ccccc1CNc1ncnc2sc(C(=O)N(C)C(C)C)c(C)c12 | x | -3.8%[9.04 µM] | u | x | x
Cc1sc2nc(SCC(=O)OC(C)C)n(C)c(=O)c2c1C | 8.2% | -26.7% | 23.1µM* | -10.6 | 14.7%
COc1cc(CNCCc2c[nH]c3ccccc23)ccc1OCc1ccc(F)cc1 | u | 14.6µM* | 18.4µM* | -103.1* | -23.2%
Cc1cnc(-n2ncc(C(=O)NCc3cccnc3)c2C)nc1-c1ccc(F)cc1 | x | -10.9%[9.04 µM] | -26.3% | x | x
CC1(C(=O)NS(=O)(=O)c2ccc(C#N)cc2)CCN1C(=O)Cc1ccccc1Cl (stereo not drawn) | u | -14.5% | -2.7% | 19.6 | 10.2%
FC(F)Oc1ccc(NC(=S)NCc2ccccc2)cc1 | -13.3% | -26.5% | u | -3.9 | -9.1%
CN(CC(=O)Nc1cccc(S(=O)(=O)N2CCOCC2)c1)CC(=O)Nc1ccc(Cl)c(C(F)(F)F)c1 | -27.2% | 14.6µM* | 7.31µM* | -25.7 | -12.0%
Cc1cc(C)cc(C(=O)N(Cc2nc(-c3ccc(Cl)cc3)no2)C(C)C)c1 | x | 20.6µM* | 18.4µM* | x | x
Cc1ccnc(NS(=O)(=O)c2ccc(NC(=O)c3snnc3C)cc2)n1 | 4.4% | 9.7% | 10.0% | -5.2 | -2.7%
Oc1ccc2ccccc2c1CNc1cnc2ccccc2c1 | 4.1% | -18.1% | -28.5% | -4.5 | 5.0%

Assay outcomes from PubChem.
